A selection: hits, their analogues and other compounds. The true share with any hit is near 4.2%.
MITF TRPM1 HTS – MITF TRPM1 promoter activation in melanoma cells | activation, % at 12.5 µM | actives 0.75% (n = 300,000) | SK-MEL-5 TRPM1-promoter luciferase, 24 h; % of positive control, neutral wells = 0;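 active = mean activation of at least 80% with every replicate also reaching 80%; inconclusive = mean reaches 80% but some replicate falls short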
GAA850 FXN act – frataxin GAA850 promoter activation; actives 0.56% (n = 360,000); AID 540364; activation, % at 6 µM; HEK293 lucGAA850 FXN promoter luciferase reporter, 24 h; percent of 10 µM SAHA response;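 active = activation above the average of all compounds screened plus 3 SD, cutoff fixed separately per campaign, cut at about 7.5% in these data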
Wnt act – activators of Wnt/beta-catenin signaling. actives 1.2% (n = 300,000). Wnt/beta-catenin reporter cell assay, activator, plate reader. AID 743398. activation, % at 9.35 µM; in the data active = activation above about 30%, passing the limit was not always enough; inconclusive = no clear call, values can overlap the other calls
AHR act – human AHR activation; P35869; AHR-responsive luciferase reporter cells, luminescence; activation, % at 5 µM; actives 2.5% (n = 320,000); AID 2796; in the data active = activation above about 47%
Target sequence (P35869 whole entry, looked up): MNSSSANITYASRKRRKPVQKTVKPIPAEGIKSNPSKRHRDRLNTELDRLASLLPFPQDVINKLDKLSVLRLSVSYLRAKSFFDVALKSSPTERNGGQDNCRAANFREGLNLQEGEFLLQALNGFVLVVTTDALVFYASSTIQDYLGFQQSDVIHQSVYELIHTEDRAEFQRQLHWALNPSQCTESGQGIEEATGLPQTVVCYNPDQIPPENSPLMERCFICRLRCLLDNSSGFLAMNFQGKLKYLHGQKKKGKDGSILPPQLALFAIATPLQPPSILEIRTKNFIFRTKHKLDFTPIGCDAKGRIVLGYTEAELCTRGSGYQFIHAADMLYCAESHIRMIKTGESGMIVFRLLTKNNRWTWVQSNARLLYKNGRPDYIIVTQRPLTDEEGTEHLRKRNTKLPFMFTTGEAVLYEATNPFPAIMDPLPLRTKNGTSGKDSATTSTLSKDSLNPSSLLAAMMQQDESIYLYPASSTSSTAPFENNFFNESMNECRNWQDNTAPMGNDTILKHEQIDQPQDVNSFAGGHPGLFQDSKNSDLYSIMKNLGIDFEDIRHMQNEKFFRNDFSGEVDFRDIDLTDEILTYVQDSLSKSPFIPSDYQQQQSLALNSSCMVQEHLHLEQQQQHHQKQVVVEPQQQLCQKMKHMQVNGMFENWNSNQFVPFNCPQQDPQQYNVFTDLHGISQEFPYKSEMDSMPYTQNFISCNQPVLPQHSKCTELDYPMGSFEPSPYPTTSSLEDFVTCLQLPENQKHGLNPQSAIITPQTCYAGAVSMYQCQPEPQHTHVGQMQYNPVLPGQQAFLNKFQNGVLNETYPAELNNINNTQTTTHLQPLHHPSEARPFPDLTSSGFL
esBAF inh – SWI/SNF esBAF complex inhibition; mouse ES cells, Bmi1-luciferase knock-in reporter, 24 h; 100% = twice the neutral-well signal; reporter increase, % at 12.5 µM; actives 2% (n = 350,000); AID 602393; in the data active = activation above about 40%; inconclusive = no clear call, values can overlap the other calls;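 also: a rise in the Bmi1 reporter signal indicates esBAF inhibition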
Of the large screens only hits and unclear results are named; the others gave an inactive call.

O=c1[nH]c(/C(Cl)=C/c2c(F)cccc2Cl)nc2cc(Cl)ccc12	AHR act 57.9 (no result: esBAF inh)
O=C(Nc1nc2ccc(Cl)cc2s1)c1ccco1	Wnt act inconclusive (no result: esBAF inh)
CC(=O)c1ccc(OCc2cc(C(=O)N3CCN(c4ccccc4)CC3C)no2)cc1 (configuration not stated)	esBAF inh 110.5
CCOc1ccc(S(=O)(=O)/N=C(/Nc2ccc(OC)cc2)c2ccccc2)cc1	none
COc1ccc(C(=O)Nc2cccc(NC(=O)c3cccs3)c2)cc1	none (no result: MITF TRPM1 HTS)
CN1C2=CC=CC=CC2=[N+](C)C12C=CC(=[N+]([O-])[O-])C=C2[N+](=O)[O-] (configuration not stated)	none (no result: esBAF inh)
C[C@@H]1CN([C@@H](C)CO)C(=O)Cc2cc(NC(=O)c3ccncc3)ccc2O[C@H]1CN(C)S(C)(=O)=O	none (no result: MITF TRPM1 HTS, GAA850 FXN act, Wnt act, AHR act)
C/C(CC(=O)Nc1cc(Cl)ccc1Cl)=N\NC(=O)c1ccccc1Br	AHR act 71 (no result: esBAF inh)
C[C@@H]1CN([C@@H](C)CO)C(=O)c2cc(NS(=O)(=O)c3cn(C)cn3)ccc2O[C@@H]1CN(C)S(=O)(=O)c1cccs1	none (no result: MITF TRPM1 HTS, GAA850 FXN act, Wnt act, AHR act)
COCCNC(=O)[C@@H]1[C@@H](CO)[C@@H]2Cn3c(ccc(-c4ccccc4F)c3=O)[C@H]1N2S(C)(=O)=O	none (no result: MITF TRPM1 HTS, GAA850 FXN act, Wnt act, AHR act)
COc1ccc(N=C(NN)c2ccc3ccccc3n2)cc1	AHR act 71 (no result: esBAF inh)
CC1(C)NC(=O)N(CCCCOc2ccc3ccccc3c2Cl)C1=O	esBAF inh 53 (no result: Wnt act)
C[C@H](CO)N1C[C@H](C)[C@@H](CN(C)Cc2ccc(C(=O)O)cc2)Oc2cc(C#CCC3CCCC3)ccc2S1(=O)=O	none (no result: MITF TRPM1 HTS, GAA850 FXN act, Wnt act, AHR act)
Cc1ccc(C(=O)OCC(=O)N2CCc3ccccc32)cc1	MITF TRPM1 HTS 108, esBAF inh inconclusive
Cc1ccccc1NC(=O)CCC(=O)OCC(=O)c1cccc([N+](=O)[O-])c1	none
Cc1cc2oc(C(=O)Nc3cccnc3)c(C)c2cc1C	esBAF inh 78
c1ccc2c(C3=NNC(=NC4CCCCC4)SC3)c[nH]c2c1	AHR act 57 (no result: esBAF inh)
C[C@@H]1CCCCO[C@@H](CN(C)C(=O)C2CCCCC2)[C@H](C)CN([C@@H](C)CO)C(=O)c2cc(NC(=O)Nc3ccccc3)ccc2O1	none (no result: MITF TRPM1 HTS, GAA850 FXN act, Wnt act, AHR act)
CSc1ccccc1NC(=O)Nc1ccc(Cl)cc1	esBAF inh 50
Cc1noc(C)c1NC(=O)N(C)C[C@@H]1Oc2ccc(NS(=O)(=O)c3ccc(F)cc3)cc2CC(=O)N([C@@H](C)CO)C[C@@H]1C	none (no result: MITF TRPM1 HTS, GAA850 FXN act, Wnt act, AHR act)
Cc1cc(/C=C2\C(=O)NN(c3ccccc3)C2=O)c(C)n1-c1ccccc1O	esBAF inh 58
CC1CCCC(C)N1C(=O)CSc1nc2ccccc2s1 (configuration not stated)	esBAF inh 74.5 (no result: MITF TRPM1 HTS, Wnt act)
COC(=O)Nc1nnc(-c2ccccc2Cl)s1	MITF TRPM1 HTS 88, AHR act 55 (no result: Wnt act)
CCCn1c2ccccc2c2nnc(SCC(=O)OC)nc21	none (no result: Wnt act)
COc1ccc(CN(C)C[C@@H]2OCCCC[C@H](C)Oc3ccc(NC(=O)Nc4ccc5c(c4)OCO5)cc3C(=O)N([C@H](C)CO)C[C@@H]2C)cc1	none (no result: MITF TRPM1 HTS, GAA850 FXN act, Wnt act, AHR act)
CC(C)CN=CC1=C(O)c2ccccc2C1=O	none (no result: MITF TRPM1 HTS, esBAF inh)
CCCCOC(=O)N/N=C/C=C/c1ccccc1	esBAF inh 51
Cc1ccc(-c2cc(C(=O)Nc3c(C)n(C)n(-c4ccccc4)c3=O)[nH]n2)c(O)c1	none
CCN1CCN(CCCNC(=O)C2CCN(c3nnc(-n4cccc4)s3)CC2)CC1	none
CCCN(C)C[C@H]1OCCCC[C@@H](C)Oc2ccc(NS(=O)(=O)c3ccccc3)cc2C(=O)N([C@H](C)CO)C[C@H]1C	none (no result: MITF TRPM1 HTS, GAA850 FXN act, Wnt act, AHR act)
COc1ccc2oc(C(=O)N3CCCc4ccccc43)c(C)c2c1	esBAF inh 75
C[C@@H]1CN([C@@H](C)CO)C(=O)c2cccc(NC(=O)c3ccncc3)c2O[C@@H]1CN(C)C(=O)Nc1ccc2c(c1)OCO2	none (no result: MITF TRPM1 HTS, GAA850 FXN act, Wnt act, AHR act)
Cc1ccc(N2C(=O)c3cccc4c([N+](=O)[O-])ccc(c34)C2=O)c2cccnc12	Wnt act 41
CCNC(=O)C[C@H]1CC[C@H]2[C@H](COc3ccc(NC(=O)Cc4cccs4)cc3C(=O)N2C)O1	none (no result: MITF TRPM1 HTS, GAA850 FXN act, Wnt act, AHR act)
CCOC(=O)c1cnc(SCC(=O)c2ccc(Cl)cc2)nc1N	none (no result: MITF TRPM1 HTS)
CO[C@H]1CN(C)C(=O)c2ccc(NC(=O)c3ccc(F)cc3)cc2OC[C@@H](C)N(C(C)=O)C[C@@H]1C	none (no result: MITF TRPM1 HTS, GAA850 FXN act, Wnt act, AHR act)
Nn1c(SCc2ccccc2F)nnc1-c1ccccn1	Wnt act 41.0 (no result: MITF TRPM1 HTS, esBAF inh)
O=C(CNC(=O)c1cccs1)c1ccc(Br)cc1	MITF TRPM1 HTS 123
C[C@@H]1CN([C@H](C)CO)C(=O)c2cc(NC(=O)CCCN(C)C)ccc2O[C@@H](C)CCCCO[C@H]1CN(C)C(=O)Nc1cccc2ccccc12	none (no result: MITF TRPM1 HTS, GAA850 FXN act, Wnt act, AHR act)
O=C(Nc1ccc(NC(=O)c2ccco2)nc1)c1cccnc1	none (no result: esBAF inh)
COc1ccc(-c2ccc3n(c2=O)C[C@H]2[C@H](CO)[C@@H](C(=O)NC4CCC4)N(S(C)(=O)=O)[C@@H]32)cc1	none (no result: MITF TRPM1 HTS, GAA850 FXN act, Wnt act, AHR act)
Cc1cc(C(=O)N(C)C2CCCCC2)no1	none
COc1ccccc1CNC(=O)C[C@H]1C=C[C@H](NC(=O)CN(C)C)[C@H](CO)O1	none (no result: MITF TRPM1 HTS, GAA850 FXN act, Wnt act, AHR act)
CS(=O)(=O)Nc1ccc2c(c1)[C@@H]1C[C@@H](CC(=O)NCc3ccc(Cl)cc3)O[C@@H](CO)[C@@H]1O2	none (no result: MITF TRPM1 HTS, GAA850 FXN act, Wnt act, AHR act)
CN1C(=O)c2cc(NC(=O)c3cccc(F)c3)ccc2OC[C@H]2O[C@H](CC(=O)Nc3ccccc3)CC[C@H]21	none (no result: MITF TRPM1 HTS, GAA850 FXN act, Wnt act, AHR act)
O=C(O)c1cc(N/C(=N\S(=O)(=O)c2ccc(F)cc2)c2ccccc2)ccc1O	none (no result: AHR act)
COC(=O)[C@@H]1[C@@H](CO)[C@@H]2Cn3c(ccc(-c4cccc(OC)c4)c3=O)[C@@H]2N1Cc1nccs1	none (no result: MITF TRPM1 HTS, GAA850 FXN act, Wnt act, AHR act)
Clc1cc(Cl)c2nc(N3CCOCC3)sc2c1	Wnt act 42, esBAF inh 61 (no result: MITF TRPM1 HTS)
Cc1cccc(N=[N+]([O-])c2cccc(C)n2)n1	esBAF inh 57 (no result: AHR act)
O=C(CSc1nnc(C2CC2)n1C1CC1)c1ccc(Br)s1	Wnt act 33, esBAF inh 56
Clc1nc2c(-c3ccccc3)nnn2c2ccccc12	AHR act 52
COc1ccc(OC)c(NC(=O)c2ccc(Cl)cc2)c1	none
N#Cc1ccccc1NC(=O)CSc1nnc(-c2ccccc2)n1-c1ccccc1	AHR act 65 (no result: MITF TRPM1 HTS, Wnt act)
O=C(O)c1ccc2c3n(nc2c1)-c1ccc(Cl)cc1CO3	Wnt act 36 (no result: MITF TRPM1 HTS, GAA850 FXN act, esBAF inh)
COc1ccc(-c2cc3ccc(OCC(C)=O)cc3oc2=O)cc1OC	MITF TRPM1 HTS 92, esBAF inh 47
O=C(NCc1ccc(F)cc1)c1cccs1	none
O=C(c1ccccc1)c1ccccc1N1C(=O)C=CC1=O	none (no result: MITF TRPM1 HTS, esBAF inh)
O=S(=O)(NCCc1csc(-c2cccnc2)n1)c1cccs1	AHR act 69 (no result: MITF TRPM1 HTS)
Cc1noc(C)c1S(=O)(=O)Nc1ccc2c(c1)C(=O)N([C@@H](C)CO)C[C@@H](C)[C@H](CN(C)C(=O)CCCN(C)C)OCCCC[C@@H](C)O2	none (no result: MITF TRPM1 HTS, GAA850 FXN act, Wnt act, AHR act)
COc1ccc(NC(=O)N(C)C[C@@H]2Oc3c(NC(=O)Nc4ccc5c(c4)OCO5)cccc3C(=O)N([C@@H](C)CO)C[C@@H]2C)cc1	none (no result: MITF TRPM1 HTS, GAA850 FXN act, Wnt act, AHR act)
O=C(Nc1ncc(Cc2cccc(Cl)c2Cl)s1)C1CCCO1 (configuration not stated)	MITF TRPM1 HTS 133, Wnt act 44, esBAF inh 85

Assay outcomes: PubChem, several laboratories
